Results: the supplement of paper PMC6555819

Assays:
Assay in all cases: PBM binding z-score (relative to random genomic background probes); higher = stronger binding; sequences stand for … in GC…GCGATTGACAGCGTAGAATGAAGG
[1] = tested on: FXR:RXRa (NR concentration 270 nM, RXRa partner concentration 90 nM)
Outline: (§1)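 Binding z-scores were set against random background probes. The data came from custom Agilent 4×180K protein-binding microarrays carrying double-stranded probes with 34-nt variable regions, incubated 1 h with ligand-free nuclear receptor dimers. Partner-specific antibodies detected binding, and scanned fluorescence was regression-normalized.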

[2] = tested on: LXRa:RXRa (NR concentration 270 nM, RXRa partner concentration 90 nM)
Outline: as §1

[3] = tested on: LXRa homodimer (NR concentration 270 nM)
Outline: as §1

[4] = tested on: LXRb:RXRa (NR concentration 270 nM, RXRa partner concentration 90 nM)
Outline: as §1

[5] = tested on: LXRb homodimer (NR concentration 270 nM)
Outline: as §1

[6] = tested on: PPARa:RXRa (NR concentration 270 nM, RXRa partner concentration 90 nM)
Outline: as §1

[7] = tested on: PPARg:RXRa (NR concentration 180 nM, RXRa partner concentration 90 nM)
Outline: as §1

[8] = tested on: PPARg:RXRa 270nM:90nM, anti-RXR (NR concentration 270 nM, RXRa partner concentration 90 nM)
Outline: as §1

[9] = tested on: PPARg:RXRa 30nM:10nM, anti-RXR (NR concentration 30 nM, RXRa partner concentration 10 nM)
Outline: as §1

[10] = tested on: PPARg:RXRa 90nM:30nM, anti-RXR (NR concentration 90 nM, RXRa partner concentration 30 nM)
Outline: as §1

Sequence	PBM binding z-score [1]	PBM binding z-score [2]	PBM binding z-score [3]	PBM binding z-score [4]	PBM binding z-score [5]	PBM binding z-score [6]	PBM binding z-score [7]	PBM binding z-score [8]	PBM binding z-score [9]	PBM binding z-score [10]
CGTCCAAGGTCAAAGGTCTGTGAAGAGATGACGG	7.64	5.46	1.27	4.26	0.554	5.87	7.08	6.81	4.47	6.48
TCTTGTAGATCAAAGGTTAAAAAAGCCGAAGCCT	1.88	2.35	0.549	2.44	0.41	4.79	8.35	8.18	7.69	9.24
CCGAGTAGGTTATGGGCCATTCAGGCAACGGTGA	-0.39	0.176	-0.0661	-0.0151	-0.497	1.58	2.14	3.47	1.22	3.06
CCTGCTAGGTCAATGCTCAGCTAAAGCAGCTCGC	2.82	1.9	-0.307	1.16	-0.142	2.54	1.2	1.88	-0.451	0.833
GATATTAGTTGAAAGGGCAACCGAATGATTCTCG	0.693	1.12	0.566	1.26	0.285	2.63	2.9	4.65	2.47	4.54
ACTCAGAGGACAAAGGTCAGAGCTACGCCAGTGA	4.51	4.87	1.72	3.52	0.532	5.3	7.56	7.42	5.13	7.46
ATCGAAAGGTCGAGGTGACTATAGAGAAAGGGAA	4.61	3.47	0.0804	2.68	0.167	4.72	3.8	3.74	1.66	3.09
TCTATTAGTTGATTAGGGCCACCGAAACAGCGGA	0.951	0.434	0.125	0.653	0.614	0.786	-0.0833	1.9	3.63	2.7
AATACAGGGTCATCGTAGGCCCGAGTACGCACAG	6.78	5.81	2.32	3.99	0.935	5.82	6.57	6.13	2.54	5.01
CAGCCTAGGTCAGGGCCAGGATAGGAGGAACGTT	1.84	0.87	-0.49	0.522	-1.06	2.04	0.835	1.15	-0.0382	0.556
TCGAGAAGGTTAGTCGGGGCATTCAGCCAACATA	0.663	0.631	-0.271	0.863	-0.323	1.32	0.00646	1.2	1.72	1.33
TAGCCTAGGTGATGCGGGCCAGTATAGTGTCGGC	-0.724	-0.891	-0.841	-1.2	-1.39	-0.486	-0.087	-0.902	-1.01	-0.934
CGTCCATGGTCAAAGGTCAGTGAAGAGATGACGG	3.85	3.63	0.607	3.29	0.097	4.92	7.27	7.01	5.64	7.4
GATACAGGGTCAAGGCCAAAGTACGCGTATTGAT	6.56	4.57	0.296	4.15	0.33	5.6	6.18	5.96	2.37	4.76
GCTAGATGGTCAGTAAAAGGTCACACACCGGTCG	3.28	4.21	4.31	4.17	0.588	4.58	2.79	3.94	1.99	3.21
CTTTACGGGTCACTCCAGGTTATAGCATCGGAGT	5.38	7.71	3.92	5.61	1.09	4.97	4.47	4.7	1.86	3.42
TCTCGGAGGACACGAAAGTCAGAGCTTTCCAGAG	0.434	-0.603	-0.708	-0.456	-1.24	0.0493	-0.000671	0.487	2.23	1.24
CCAGACAGGTGCAAGGTAACTCAGTCTGGTACGC	-0.53	-0.47	-0.166	-0.568	-0.694	-0.13	0.366	0.416	-0.287	0.128
CCGACTGGGGCGAAGGTTACCATACTCAGTACGA	-0.11	-0.108	-0.381	0.654	-1.24	3.09	7.04	7.02	5.36	6.85

Sequence	PBM binding z-score [1]	PBM binding z-score [2]	PBM binding z-score [3]	PBM binding z-score [4]	PBM binding z-score [5]	PBM binding z-score [6]	PBM binding z-score [7]	PBM binding z-score [8]	PBM binding z-score [9]	PBM binding z-score [10]
GCTATTAGTTGAAAGAGCAACCGAATGATTCTCG	-0.368	-0.335	-0.0598	-0.509	-0.535	0.321	0.704	1.95	0.137	1.51
GCTCGGAGGACAAGGTCAGACCTTTGTCCGTAGA	2.03	2.52	-0.219	1.95	0.0255	3.08	1.88	2.61	-0.0164	1.74
TCTAGATGGTCAAAGGTCACACACTCGAAATGCG	6.69	5.75	4.06	5.58	1.37	6.38	10.2	8.58	8.53	9.72
ATACCAATGTGATCGTGAGGTCGTTGATACTAAC	1.13	0.684	0.704	0.894	-0.063	0.905	0.346	0.198	0.123	0.295
TCGAGTATGTTAGGGGCATTCAGAATGGCGTCGA	0.201	0.198	-0.264	0.596	-0.345	0.669	0.0373	0.882	0.884	1.02
CAAACTAGGTCACATAGGTCAAAGTCCGTGCGTA	6.12	5.33	4.86	5.05	1.48	5.74	9.47	7.44	6.05	7.51
GCTAGTTGGGCAGTAAAAGGTCACACACCGGTCG	3.19	4.3	4.34	3.64	0.418	4.28	2.12	3.8	1.65	3.19
GCTATTAGTTGAAAGGGCGACCGAATGATTCTCG	-0.184	0.0609	-0.118	0.0118	-0.239	0.973	1.72	3.27	1.2	3.05
TCTTGTAGATCAATAGAGGTTAAGATAGTGCGCT	1.04	3.81	0.813	1.97	-0.0819	1.99	0.479	1.59	2.43	2.03
CTCCCAAGGTGAACAAGGTCGTTGATTACTATTC	1.08	1.47	0.177	1.84	-0.42	2.36	0.575	1.07	0.0592	0.823
CTCGAAAGGTCGTGCTCAGGTGAGCATACCAAAC	5.82	4.04	-0.293	3.23	0.516	4.76	3.03	4.08	1.02	2.96
TCTGCCAGGTCAACGATGGTCAGCTAATCTGCTA	4.25	3.33	0.136	2.23	0.15	3.46	2.13	2.8	1.53	2.04
CGCCCAAGGTCAGAGAGGTCAGTGAATGCCGAGT	6.04	4.89	3.24	4.24	-0.135	4.86	3.1	4.03	0.767	2.55
CCCGACAGGTGAAAGGTAACTCAGTCTGGTACGC	0.639	0.898	-0.133	0.876	-0.143	3.39	5.1	5.75	3.73	5.61
TCGATTAGGTTAGGGGCATTCAGAATGGCGTCGA	0.719	0.542	0.0424	1.5	0.612	1.46	0.358	2.01	2.41	2.22
CGTACTGGGCCAAGGTCATTGATCAGTCAAAGCA	3.11	3.03	1.23	3	-0.201	3.99	4.09	4.29	1.79	3.54
GCTTGTAGATCTAGGTTAAGAAAGACTAAGCTAA	-0.373	-0.228	-0.5	-0.166	-0.791	1.14	0.547	0.539	0.267	0.418
CCAGACAGGGGAGAAGGTAACTCAGCCTCGATTA	-0.354	-0.331	-0.147	-0.0664	-0.72	-0.0873	0.239	0.0493	-0.552	0.0211
CCGACTGGTGCATAAGGTTACCATAAGCCAGCCC	0.236	1.78	0.0222	0.722	-0.632	1.04	0.64	1.03	-0.311	0.705
